Here are results for eleven compounds from the supplement of paper PMC11018630.

Counter-ions that a name gives are not always drawn. ± gives the standard deviation of the averaged measurements. Over roughly 1,100 compounds, “day of extracellular matrix detachment from plate” has its median near 16; the lowest 2% begin near 10. The sample holds the lowest values, similar compounds and a random draw of the others, so the mix is not that of the screen.

The subject of this assay is RDEB dermal fibroblasts EB71. Description: day of extracellular matrix detachment from plate (days); higher = delayed detachment (less fibrotic matrix). The following applies: compound concentration: 10 uM.
With `Cc1cccc([C@H](C)c2c[nH]cn2)c1C` [Dexmedetomidine], the “day of extracellular matrix detachment from plate” value (from here on “day”) came out at 18. For `Cc1cccc(Cc2c[nH]cn2)c1C` [Detomidine HCl] the value was 14.7 ± 7.4; for `Cc1cccc([C@H](C)c2c[nH]cn2)c1C` [Dexmedetomidine HCl (Precedex)], 10 ± 1.7. For `Cc1cccc(C(C)c2c[nH]cn2)c1C` (stereo unspecified) [Medetomidine HCl] the value was 17 ± 5.2; for `O=C(O[C@H]1C[C@H]2CC[C@@H](C1)[N+]21CCCC1)C(O)(c1ccccc1)c1ccccc1` [Trospium chloride], 12; for `Cc1ccc(-c2nc3ccc(C)cn3c2CC(=O)N(C)C)cc1` [Zolpidem], 17.7 ± 1.1. For `C=CCN1CC[C@]23c4c5ccc(O)c4O[C@H]2C(=O)CC[C@@]3(O)[C@H]1C5` [Naloxone HCl] the value was 17.7 ± 3.5; for `O=C1CC[C@@]2(O)[C@H]3Cc4ccc(O)c5c4[C@@]2(CCN3CC2CC2)[C@H]1O5` [Naltrexone HCl], 10 ± 1.7. On to `C=C1CC[C@@]2(O)[C@H]3Cc4ccc(O)c5c4[C@@]2(CCN3CC2CC2)[C@H]1O5` [Nalmefene HCl], for which the “day” value amounted to 13. Regarding `O=C(O[C@H]1C[N+]2(CCCOc3ccccc3)CCC1CC2)C(O)(c1cccs1)c1cccs1` [Aclidinium Bromide], the “day” value turned out to be 16.7 ± 2.3.

In the case of `N[C@@H]1C[C@H]1c1ccccc1` [Tranylcypromine (2-PCPA) HCl], the “day” value turned out to be 13.
